Experimental data reported in PubChem BioAssay AID1851 (National Center for Advancing Translational Sciences (NCATS), 2009).
About 2,600 (16%) of roughly 16,000 compounds were called active. Roughly 20% stayed inconclusive and do not appear here. The call rests on the fitted dose curve; in most records, active means well fitted curve in the direction sought with a large enough effect; inconclusive means small, poorly fitted or top-dose-only effect, or effect the other way; inactive means no such curve, though single readings can be large or run the other way. A selection follows.

Target: Cytochrome P450 2D6 (Homo sapiens) (UniProt P10635)
Test: Cytochrome panel assay with activity outcomes
Conditions: recombinant CYP, pro-luciferin dealkylation, luminescence, p450-cyp2d6; series mostly up to 57.1 µM; activity, negative = inhibition: at the top concentration
On the % scale 0 is the no-effect control and ±100 the full control effect.

Chain of Cytochrome P450 2D6 (Homo sapiens) (P10635 whole entry, looked up): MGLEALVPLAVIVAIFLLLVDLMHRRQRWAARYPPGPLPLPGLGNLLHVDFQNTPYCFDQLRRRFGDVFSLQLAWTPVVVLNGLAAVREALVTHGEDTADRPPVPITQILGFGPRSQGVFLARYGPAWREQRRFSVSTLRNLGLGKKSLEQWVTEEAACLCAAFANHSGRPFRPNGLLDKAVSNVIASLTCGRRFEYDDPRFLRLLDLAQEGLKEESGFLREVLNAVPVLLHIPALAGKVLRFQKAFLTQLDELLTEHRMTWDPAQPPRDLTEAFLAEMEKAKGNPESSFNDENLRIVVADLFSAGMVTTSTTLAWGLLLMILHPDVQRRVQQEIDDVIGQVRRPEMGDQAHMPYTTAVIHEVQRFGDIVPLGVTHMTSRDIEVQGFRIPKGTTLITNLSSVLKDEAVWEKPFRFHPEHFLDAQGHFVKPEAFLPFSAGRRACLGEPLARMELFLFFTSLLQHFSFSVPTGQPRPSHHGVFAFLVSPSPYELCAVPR

activity, negative = inhibition, inactive:
O=C(Nc1nnc(SCc2c(Cl)cccc2Cl)s1)C1CCCO1 (stereo not given) -22.2%, Cc1ccc(C(=O)NNC(=O)c2cc3cc4ccccc4nc3s2)cc1 19.3%, Cn1ncc2c(Cl)ncnc21 12.3% [at 11.4 µM], COc1ccc(Oc2ncc3nc(CCc4ccccc4)c(=O)n(CCC#N)c3n2)cc1 -6.14%, COc1ccc(CNc2nc3nc4c(c(=O)n3[nH]2)CCC4)cc1 3.53%, CC(=O)N1CCC2(CCCN(c3ccccn3)C2)CC1 -12.1%, C=CCNC(=S)N/N=C/c1ccc(OCc2ccccc2)cc1 -3.46%, O=C(NCc1ccccc1Cl)C1CCN(S(=O)(=O)N2CCC3(CC2)OCCO3)CC1 -3.92%, CCOC(=O)N1CCC(NC(=O)CSCc2cnn(-c3ccccc3)c2-n2cccc2)CC1 -28.7%, Cc1cc(N2CCOCC2)ncc1[N+](=O)[O-] -3.47%, Cc1nc(CN2CCCCC2)c(O)c(=O)[nH]1 -19.7% [at 11.4 µM], O=C(Oc1oc(-c2ccco2)nc1C=Nc1ccc(Cl)cc1)c1ccco1 6.95%, C(=N\n1cnnc1)/c1cccn1-c1ccccc1 -27.9%, Nc1ccccc1N=Nc1c(S(=O)(=O)O)cc2cc(S(=O)(=O)O)cc(O)c2c1O -13.1% [at 11.4 µM], CC(=O)N[C@@H](CC(=O)O)C(=O)O -0.495% [at 25.6 µM], COc1ccc(NC(=O)C2c3cc(OC)c(OC)cc3C(=O)N(C)C2c2cccnc2)cc1OC (stereo not given) -3%, CO[C@H]1C[C@@H]2C[C@H](O)C[C@@H](CC(=O)O[C@@H](/C=C\CC(C)C)C[C@@H]3CC[C@H](C)[C@@H](C1)O3)O2 -2.62% [at 11.4 µM], O=C(c1ccccc1)N1CCSC1=S 2.21%, Cc1[nH]c(N)nc(=S)c1CCC(=O)O 5.35% [at 11.4 µM], CCOc1ccc(CSC(CC(=O)O)C(=O)O)cc1 (stereo not given) 12.9%, CCOC(=O)c1ccccc1OCc1cc(/C=N/n2cnnc2)ccc1OC -11.9%, O=C(Nc1ccc2ccccc2c1)[C@@H]1C[C@H]1[C@@H](NP(=O)(c1ccccc1)c1ccccc1)c1ccccc1 -10.1%, Cc1cc(C)cc(-n2c(O)c(C=NC3CCS(=O)(=O)C3)c3ccccc3c2=O)c1 (stereo not given) 15.4%, COc1cccc2cc(C(=O)CC3(O)C(=O)N(Cc4ccccc4)c4ccccc43)c(=O)oc12 (stereo not given) -12.8%, COc1ccc(OC)c(NC(=O)c2cc3n(n2)C(C(F)(F)F)CC(c2ccc4c(c2)OCO4)N3)c1 (stereo not given) 14.3%, Cc1ccc(NC(=O)Nc2nc(-c3ccc(C)s3)cs2)cc1 -3.69%, CCCn1nnc(NC(=O)Cc2ccccc2)n1 -9.5%, COc1ccc(Cc2ccccc2C(=O)O)c2ccccc12 11.8% [at 11.4 µM], COc1ccc(-c2ccc(/C=C3\C(=O)N(c4ccccc4)N=C3c3ccccc3)o2)c([N+](=O)[O-])c1 -5.74%, CCc1cc[n+](-c2nc3ccccc3nc2C(=C=[N-])C#N)cc1 -20.7%, Cc1nc2nc[nH]n2c(=O)c1NC(=O)CC12CC3CC(CC(C3)C1)C2 6.11%, Cc1ccc(Sc2ccc(NC(=O)c3ccc(S(C)(=O)=O)cc3Cl)cc2)cc1 -9.39%, Cn1c(=O)c2c(ncn2C[C@@H](O)CO)n(C)c1=O 0.0743% [at 25.6 µM], COc1ccc(COC(=O)N/N=C2/C[C@@H](O)[C@@H](O)[C@@H]3[C@@H]4C(=O)N(C(C)(C)C)C(=O)[C@H]4CC[C@@H]23)cc1 12.5% [at 11.4 µM], O=C1C2CCCN2C(c2ccccc2F)N1c1ccc(Cl)cc1 (stereo not given) -25.3%, COc1ccc2c3c(ccc2c1)N[C@H](C(=O)O)CC3 3.59% [at 11.4 µM], CCCC1c2c(ccc3ccccc23)Oc2ccc3ccccc3c21 4.73% [at 11.4 µM], CCOC(=O)CSc1n[nH]c(NC(=O)c2cccc(C(F)(F)F)c2)n1 0.499%, C[C@@H]1NC(=O)C/C=C\[C@@H](C)[C@@H]2C=C[C@H](O)[C@@H](COC(=O)[C@H](C)NC(=O)C/C=C\[C@@H](C)[C@@H]3C=C[C@H](O)[C@@H](COC1=O)O3)O2 9.45% [at 11.4 µM], CC(=O)OC[C@@H]1O[C@@H](O/N=C2/C[C@@H](O)[C@@H](O)[C@@H]3[C@@H]4C(=O)N(C(C)(C)C)C(=O)[C@H]4CC[C@H]23)[C@H](OC(C)=O)[C@H](OC(C)=O)[C@@H]1OC(C)=O 3.1% [at 11.4 µM], COc1ccc(CC(=S)N2CCOCC2)cc1OC 0.628%, COC(=O)c1nn(-c2cccc(C(F)(F)F)c2)c(=O)cc1Sc1ccccn1 7.99%, O=C(O)[C@H](Cc1c[nH]c2ccccc12)N1C(=O)c2ccccc2C1=O -2.59% [at 11.4 µM], CC1=CC2=NC(=O)CC(C)(C(=O)N(CC(=O)NC(C)(C)C)Cc3cccs3)N2C=C1 (stereo not given) -6.53%, COc1ccc([C@@H](Nc2ccccn2)c2cc(C(C)(C)C)cc(C(C)(C)C)c2O)cc1 -16.7% [at 11.4 µM], N#Cc1c(-c2ccccc2)ccnc1Oc1ccccc1 -8.61%, NS(=O)(=O)c1ccc(NC(=O)Nc2cccc3ccccc23)cc1 -5.78% [at 11.4 µM], Cc1nc2cnc(Oc3cccc(Cl)c3)nc2n(C[C@H]2CCCO2)c1=O 4.36%, CC(=O)Nc1c(C)nn(-c2ccc(C)c(C)c2)c1C -12.7%, Cc1c(NC(=O)CN2C(=O)C3C4C=CC(C4)C3C2=O)c(=O)n(-c2ccccc2)n1C (stereo not given) -7.26%, C/C(CC(=O)Nc1cc(Cl)ccc1Cl)=N\NC(N)=S -29.8%, CCC(CC)C(=O)Nc1c2cnn(-c3ccccc3)c2nc(=O)n1-c1ccccc1 -3.81%, CCCCSc1ccc2nc(-c3ccc(C#N)cc3)cn2c1 -24.5%, CO[C@@H]1COC(=O)[C@H](C)NC(=O)[C@@H](C)COC(=O)CCC[C@H]1C 8.56% [at 11.4 µM], COC(=O)c1ccc(Cl)c(NC(=O)c2ccc(-c3ccccc3)cc2)c1 -7.02%, Cn1ncc(Cl)c1C(=O)Nc1cccnc1 -14.2%, COc1ccc(NC(=O)N2CC[C@@]3(CCCN(C(=O)c4cc(C(F)(F)F)cc(C(F)(F)F)c4)C3)C2)cc1 7.53%, Brc1ccc2cccnc2c1 22%, COc1ccc(-n2c(=O)c(CCc3ccccc3)nc3cnc(N4CCN(C)CC4)nc32)cc1 -5.66%, O=C(c1ccco1)N1CCN(C(=O)C2(S(=O)(=O)c3ccc(Cl)cc3)CC2)CC1 -9.48%, COc1ccccc1CC(=O)O/N=C(\N)Cc1cccc2ccccc12 -5.92%, Cc1ccc([N+](=O)[O-])cc1NC(=S)NC(=O)C(C)(C)C 13.5%, O=c1c(-c2ccc(Cl)cc2)nc2cnc(N3CCNCC3)nc2n1Cc1cccs1 -18.9%, CN(Cc1ccccc1)S(=O)(=O)c1ccc(OCC(=O)N2CCOCC2)cc1 8.83%, COc1ccc(CNC(=O)/C=C/c2ccc(OCCCF)cc2)cc1 -20.6%, COc1cccc(Nc2ncc3nc(-c4cn(C)c5ccccc45)c(=O)n(CCC#N)c3n2)c1 -4.27%, COc1ccc(C(=O)N/N=C(\C)Cn2nc([N+](=O)[O-])cc2C)cc1 -23.1%, CCc1cccc(C)c1NC(=O)CSc1nc2ccc(N3C(=O)c4ccccc4C3=O)cc2s1 7.32%, Cc1noc(C)c1C(=O)N1CCC2(CCCN(C(=O)NC(C)C)C2)CC1 19.5%, O=C(Nc1cccc(F)c1)N1CCCC2(CCNCC2)C1 -13.8%, CCOC(=O)C(C)(C)[C@H](O)C(C)C 10.9% [at 11.4 µM], COCC(=O)N1CCC2(CC1)CN(Cc1ccc(C#N)cc1)C2 -10.2%, C/C(=N\Nc1nnc(C)c(=O)[nH]1)C(=O)O -0.0511%, CCOC(=O)CSc1nc2c(cnn2-c2ccc(C)cc2)c(=O)[nH]1 7.23%, Cc1cccc(Oc2ncnc3onc(C)c23)c1C 11.2%, COc1cccc(-c2csc(N3CCN(CC(=O)NNC(=O)c4ccc(Cl)cc4)CC3)n2)c1 -17.2%, COCCNc1cc(-c2ccccc2C(F)(F)F)ncn1 3.95%, Cc1nnc(SCC(=O)Nc2nccs2)[nH]c1=O 4.05%, CCCCN(C(=O)NC(=O)Nc1ccccc1OCC)S(C)(=O)=O -22.9%, NC(=O)c1ccc(NC(=O)C2CCCO2)cc1 (stereo not given) -1.89%, O=C(Nc1nnc(C2CC2)s1)c1cc(S(=O)(=O)N2CCN(c3ccccc3)CC2)ccc1Cl 28%, O=C(CCc1ccccc1)Nc1ncn[nH]1 -0.385%, Cc1cc(SCC(=O)c2ccccc2)nc(SCC(=O)c2ccccc2)n1 7.93%, CCOCC(=O)Nc1cc(-c2cn3cccnc3n2)ccc1C -2.74%

AC50, active:
CC(C)c1ccc2c(c1)CC[C@H]1[C@@](C)(CN)CCC[C@@]21C 1.26 µM, CNc1ncnc2ccc(-c3cccc(OC)c3)cc12 15.8 µM, CN(C)c1nc(-c2cccnc2)nc2ccccc12 15.8 µM, Cc1cccc(NC(=S)N(CCc2nc3cc(C)c(C)cc3[nH]2)Cc2cccnc2)c1 3.16 µM, c1ccc(CSc2nnc(-c3sccc3-n3cccc3)o2)cc1 14.1 µM, S=C1N[C@H](c2ccccc2)N[C@H](c2ccccc2)S1 3.98 µM, COc1ccccc1-c1cncnc1NCCc1cnc[nH]1 10 µM, C=CCN1CCc2c(cc(O)c(O)c2Br)[C@H](c2ccccc2)C1 12.6 µM, CCN(CCCc1ccccc1)CCCc1ccccc1 1 µM, Cc1cccc(CNc2nc(-c3cccnc3)nc3ccccc23)c1 25.1 µM, CC(C)(C)c1cc(Br)c(O)c(CN(Cc2cc(C(C)(C)C)cc(Br)c2O)C2CCCCC2)c1 0.2 µM, CN(C)CCCN1c2ccccc2C(C)(C)c2ccccc21 3.98 µM, CS(=O)(=O)Nc1cccc(-c2nc(N3CCNCC3)c3ccccc3n2)c1 10 µM, c1cncc(CNc2nc(-c3ccc4c(c3)OCO4)nc3ccccc23)c1 12.6 µM, NNC(=O)CCc1ccc2ccc3ccccc3c2c1 1.58 µM, CCN(CC)CCCNC(=O)CC1Sc2ccccc2NC1=O (stereo not given) 5.01 µM, COc1ccc2[nH]cc(CCNc3ccnc(-c4ccccc4Cl)n3)c2c1 20 µM, N#C/C(=C\c1ccc(N2CCCC2)c([N+](=O)[O-])c1)c1nc2ccccc2[nH]1 0.631 µM, Cc1cc(C)c(S(=O)(=O)Nc2ccccc2C(F)(F)F)c(C)c1 6.31 µM, CCOC(=O)N1CCN(Cc2nc3c(c(=O)[nH]c(=O)n3C)n2Cc2ccccc2C)CC1 12.6 µM, Cc1ccccc1NC(=O)CSc1nnc(-c2ccccc2)n1-c1ccccc1 1.78 µM
